Test results published in PubChem BioAssay AID1159580 (chemical genetic matrix, 2015).
Several values for one entry are separate records, joined by “and”; a condition that tells them apart may be missing. Equal values may be shown once. About 2,000 (36%) of roughly 5,500 compounds were called active. Roughly 18% stayed inconclusive and do not appear here. No stated cut-off is given here; in the data, active means normalized growth mostly below about 0.91 (no sharp cut-off); inconclusive means no clear call, values can overlap the other calls; inactive means mostly above about 0.92. The list shows a part of the results.

Test: chemical genetic growth profiling, strain panel (AID 1159580);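 further: tested at 20 µM; growth read once vehicle control cultures reached saturation at 30 °C; 1 = growth at the plate median or of vehicle wells; lower values mean less growth of the strain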
Settings: S. cerevisiae deletion strains, growth OD

Measured: normalized growth

c1coc(CNc2ncnc3nc[nH]c23)c1
inactive: locus YAL013W, strain DEP1, active compounds read low 0.998 | locus YAL021C, strain ccr4, active compounds read low 0.995 | locus YAL026C, strain drs2, active compounds read low 0.997 | locus YAL030W, strain snc1, active compounds read low 1 | locus YBL061C, strain skt5, active compounds read low 0.997 | locus YBR009C, strain hhf1, active compounds read low 0.988 | locus YBR021W, strain FUR4, active compounds read low 1.02 | locus YBR023C, strain chs3, active compounds read low 0.996 | locus YBR171W, strain sec66, active compounds read low 0.994 | locus YBR229C, strain ROT2, active compounds read low 1.01 | locus YBR231C, strain swc5, active compounds read low 1 | locus YBR279W, strain paf1, active compounds read low 1 | locus YCL011C, strain gbp2, active compounds read low 1 | locus YCL016C, strain dcc1, active compounds read low 1 | locus YCL029C, strain bik1, active compounds read low 0.991 | locus YCL061C, strain MRC1, active compounds read low 1.01 | locus YCL069W, strain vba3, active compounds read low 0.999 | locus YCR088W, strain abp1, active compounds read low 0.991 | locus YDL005C, strain med2, active compounds read low 0.995 | locus YDL035C, strain GPR1, active compounds read low 1.01 | locus YDL040C, strain nat1, active compounds read low 0.996 | locus YDL074C, strain BRE1, active compounds read low 0.997 | locus YDL101C, strain DUN1, active compounds read low 0.995 | locus YDL134C, strain PPH21, active compounds read low 1.01 | locus YDL185W, strain tfp1, active compounds read low 0.964 | locus YDL192W, strain arf1, active compounds read low 0.99 | locus YDR001C, strain nth1, active compounds read low 0.993 | locus YDR069C, strain doa4, active compounds read low 1 | locus YDR101C, strain arx1, active compounds read low 0.996 | locus YDR137W, strain rgp1, active compounds read low 0.964 | locus YDR150W, strain NUM1, active compounds read low 0.992 | locus YDR159W, strain sac3, active compounds read low 0.974 | locus YDR162C, strain NBP2, active compounds read low 0.992 | locus YDR195W, strain ref2 0.974 | locus YDR297W, strain sur2, active compounds read low 0.997 | locus YDR318W, strain mcm21, active compounds read low 0.995 | locus YDR334W, strain swr1, active compounds read low 1.01 | locus YDR335W, strain msn5, active compounds read low 1.01 | locus YDR388W, active compounds read low 1 | locus YDR392W, strain spt3, active compounds read low 0.991 | locus YDR502C, strain sam2, active compounds read low 1.01 | locus YEL003W, strain gim4, active compounds read low 1 | locus YEL037C, strain rad23, active compounds read low 0.998 | locus YEL061C, strain CIN8 (second series), active compounds read low 0.997 | locus YEL061C, strain CIN8, active compounds read low 0.995 | locus YER015W, strain faa2, active compounds read low 1 | locus YER016W, strain bim1, active compounds read low 0.99 | locus YER110C, active compounds read low 0.999 | locus YER111C, strain swi4, active compounds read low 0.986 | locus YER155C, strain BEM2 (second series), active compounds read low 0.97 | locus YER155C, strain BEM2, active compounds read low 0.999 | locus YER167W, strain BCK2, active compounds read low 1 | locus YFR010W, strain ubp6, active compounds read low 1 | locus YGL078C, strain dbp3, active compounds read low 0.992 | locus YGL086W, strain mad1, active compounds read low 1 | locus YGL167C, strain pmr1, active compounds read low 1 | locus YGL173C, strain kem1, active compounds read low 0.993 | locus YGL227W, strain vid30, active compounds read low 0.993 | locus YGL240W, strain doc1, active compounds read low 0.996 | locus YGL248W, strain PDE1, active compounds read low 1.02 | locus YGL253W, strain hxk2, active compounds read low 0.995 | locus YGR078C, strain PAC10, active compounds read low 0.994 | locus YGR135W, strain pre9, active compounds read low 0.997 | locus YGR229C, strain SMI1, active compounds read low 1 | locus YGR252W, strain gcn5, active compounds read low 1.19 | locus YHR013C, strain ard1, active compounds read low 0.983 | locus YHR027C, strain rpn1, active compounds read low 1 | locus YHR030C, strain SLT2, active compounds read low 0.998 and 0.973 | locus YHR079C, strain IRE1 (second series), active compounds read low 0.996 | locus YHR079C, strain IRE1, active compounds read low 0.964 | locus YHR094C, strain hxt1, active compounds read low 0.957 | locus YHR129C, strain ARP1, active compounds read low 0.999 | locus YHR142W, strain chs7, active compounds read low 0.992 | locus YHR200W, strain rpn10, active compounds read low 0.986 | locus YIL066C, strain RNR3, active compounds read low 1.01 | locus YIL073C, strain SPO22, active compounds read low 0.978 | locus YIL125W, strain kgd1, active compounds read low 0.988 | locus YIR030C, strain dcg1, active compounds read low 0.998 | locus YJL092W, strain hpr5, active compounds read low 0.995 | locus YJL095W, strain BCK1 (second series), active compounds read low 0.994 | locus YJL095W, strain BCK1, active compounds read low 0.985 and 0.986 | locus YJL115W, strain asf1, active compounds read low 1 | locus YJL129C, strain trk1, active compounds read low 1.02 | locus YJL134W, strain LCB3, active compounds read low 0.997 | locus YJL154C, strain vps35, active compounds read low 0.997 | locus YJL164C, strain tpk1, active compounds read low 0.997 | locus YJL166W, strain qcr8, active compounds read low 1 | locus YJL168C, strain set2, active compounds read low 0.996 | locus YJL187C, strain SWE1 (second series), active compounds read low 0.992 | locus YJR043C, strain POL32, active compounds read low 0.985 | locus YJR066W, strain TOR1, active compounds read low 0.912
